What all share (test): NCI-60 one-dose screen, 48 h (100 = growth as untreated, 0 = no growth, -100 = all killed)
One test concerns DU-145 prostate. To be noted: 10 µM unless noted.
The test system of the next test is K-562 leukemia. To be noted: 10 µM unless noted.
The next test has as its system MALME-3M melanoma. To be noted: 10 µM unless noted.
The next test concerns MDA-MB-231 breast. To be noted: 10 µM unless noted.
For a further test, the system named is RXF 393 renal. Particulars: 10 µM unless noted.
A further test has as its system SF-268 CNS. To be noted: 10 µM unless noted.
The next test concerns SF-295 CNS. Particulars: 10 µM unless noted.
The test system of a further test is SF-539 CNS. Particulars: 10 µM unless noted.
The next test deals with UACC-257 melanoma. To be noted: 10 µM unless noted.
In another test the test system is M14 melanoma. Particulars: 10 µM unless noted.
The test system of the next test is HCT-15 colon. Particulars: 10 µM unless noted.
The next test relates to HT29 colon. To be noted: 10 µM unless noted.
The test system of another test is SNB-19 CNS. Particulars: 10 µM unless noted.
The next test deals with U251 CNS. To be noted: 10 µM unless noted.
For a further test, the system named is PC-3 prostate. To be noted: 10 µM unless noted.
For the next test, the system named is SK-MEL-5 melanoma. To be noted: 10 µM unless noted.
A further test concerns UACC-62 melanoma. To be noted: 10 µM unless noted.
The next test deals with LOX IMVI melanoma. Particulars: 10 µM.
The test system of another test is SK-MEL-28 melanoma. Particulars: 10 µM unless noted.

The panel holds about 83,000 compounds, 20% with a hit somewhere; the sample as a whole holds those more often.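 Growth was measured after 48 h exposure to one concentration of compound in 96-well plates. Values under 10 count as active.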 Values without a mark were called inactive. Active and inactive are the calls of the source.

`Cc1ccccc1[C@H]1C(C(=O)c2ccc(Cl)cc2)C2(N[C@@H]1c1ccccc1)C(=O)Nc1ccc(Br)cc12` (some centres not stated): the growth in the test with DU-145 prostate was 15%; in the test on K-562 leukemia, 1.41% (active); in the test on MALME-3M melanoma it was 45.1%; with MDA-MB-231 breast, -19.8% (active); with RXF 393 renal it was -29% (active); in the test on SF-268 CNS it was 31%. Further, the growth in the test with SF-295 CNS was 19.3%; in the test with SF-539 CNS it was 36.9%; in the test on UACC-257 melanoma it was 37.3%; in the test on M14 melanoma, 1.39% (active); with HCT-15 colon, 7.15% (active); in the test with HT29 colon it was -58.6% (active). Also, the growth in the test on SNB-19 CNS was 38.4%; with U251 CNS, -3.71% (active); in the test on PC-3 prostate, -4.58% (active); in the test on SK-MEL-5 melanoma it was 35.3%; with UACC-62 melanoma, 11.2%; in the test with LOX IMVI melanoma it was -95.3% (active). Also, the growth with SK-MEL-28 melanoma is 41%.
With `O=C(Cn1c(/C=C/c2ccccc2)nc2ccccc2c1=O)Nc1ccccc1`, the growth was 74.8% with DU-145 prostate; 93.2% in the test with K-562 leukemia; 69.9% in the test with MALME-3M melanoma; 24.8% with MDA-MB-231 breast; 8.81% (active) in the test on RXF 393 renal; 91.4% in the test with SF-268 CNS. The growth in the test on SF-295 CNS was 70.7%; in the test on SF-539 CNS it was 70.2%; in the test with UACC-257 melanoma it was 104%; in the test with M14 melanoma, 102%; with HCT-15 colon, 76.6%; with HT29 colon it was 98.5%. The growth is 67.8% in the test with SNB-19 CNS; 35.8% in the test with U251 CNS; 76.1% in the test with PC-3 prostate; 97.3% in the test on SK-MEL-5 melanoma; 90.1% in the test with UACC-62 melanoma; 43.2% with LOX IMVI melanoma. The growth in the test with SK-MEL-28 melanoma was 111%.
On to `C=C1CC[C@@H]2[C@]3(C)COC(c4cn[nH]c4-c4cccc(Br)c4)O[C@@H]3CC[C@@]2(C)[C@@H]1C/C=C1/C(=O)OCC1O` (some centres not stated), for which the growth in the test with DU-145 prostate is -85.5% (active); in the test on K-562 leukemia, -2.18% (active); with MALME-3M melanoma it was -74.5% (active); in the test on MDA-MB-231 breast it was -47.3% (active); in the test on RXF 393 renal it was -90.8% (active); in the test on SF-268 CNS, -22.7% (active). Moreover, the growth in the test with SF-295 CNS is -78.6% (active); in the test on SF-539 CNS it was -97.8% (active); in the test with UACC-257 melanoma it was -72% (active); with M14 melanoma, -75.7% (active); in the test with HCT-15 colon it was -67.5% (active); in the test with HT29 colon, 1.52% (active). Besides, the growth is -87.9% (active) in the test on SNB-19 CNS; -90.9% (active) with U251 CNS; -47.9% (active) in the test with PC-3 prostate; -99.6% (active) in the test on SK-MEL-5 melanoma; -83.2% (active) in the test with UACC-62 melanoma; -100% (active) in the test on LOX IMVI melanoma. Moreover, the growth in the test with SK-MEL-28 melanoma is -76.7% (active).
As to `CC(C)c1sc(NC(=O)c2cc(NC(=O)c3cc(NC(=O)c4nccn4C)cn3C)cn2C)nc1C(=O)NCCCN(C)C`, the growth with DU-145 prostate is 91.7%; in the test on K-562 leukemia, 30.8%; with MALME-3M melanoma it was 65%; in the test with MDA-MB-231 breast it was 85.5%; with RXF 393 renal, 76.6%; with SF-268 CNS, 57.9%. The growth is 100% in the test with SF-295 CNS; 76.9% in the test with SF-539 CNS; 82.3% with UACC-257 melanoma; 94.3% with M14 melanoma; 104% in the test with HCT-15 colon; 90.7% in the test with HT29 colon. For the same molecule, the growth is 48.1% with SNB-19 CNS; 30.2% with U251 CNS; 46% with PC-3 prostate; 73.5% in the test on SK-MEL-5 melanoma; 66.3% in the test with UACC-62 melanoma; 29.8% with LOX IMVI melanoma. In addition, the growth with SK-MEL-28 melanoma is 99%.
Take `COc1ccc2c(c1)c(-c1cc3nc(-c4cn(C)c5ncc(Br)cc45)cc(N)n3n1)cn2C`: the growth in the test with DU-145 prostate was 26%; in the test with K-562 leukemia, -33.5% (active); in the test on MALME-3M melanoma, -88.4% (active); with MDA-MB-231 breast, -73% (active); with RXF 393 renal, -72.9% (active); with SF-268 CNS, 12.4%. Further, the growth in the test on SF-295 CNS was -67.2% (active); in the test with SF-539 CNS it was -87.6% (active); in the test on UACC-257 melanoma, -74.3% (active); with M14 melanoma, -74.4% (active); with HCT-15 colon, -48% (active); with HT29 colon, -88.5% (active). In addition, the growth in the test with SNB-19 CNS was -16.9% (active); in the test on U251 CNS it was -57.3% (active); with PC-3 prostate, -19.5% (active); in the test with SK-MEL-5 melanoma, -88.1% (active); in the test with UACC-62 melanoma it was -82.2% (active); in the test with LOX IMVI melanoma it was -100% (active). Further, the growth in the test with SK-MEL-28 melanoma was -92.8% (active).
Turning to `Brc1ccc(N/N=C/c2c[nH]c3ccc(Br)cc23)nc1`, the growth in the test on DU-145 prostate is 15.6%; with K-562 leukemia, -33.1% (active); in the test on MALME-3M melanoma it was -57.4% (active); with MDA-MB-231 breast it was -63.5% (active); in the test with RXF 393 renal, -22.9% (active); in the test with SF-268 CNS it was 10.5%. Further, the growth in the test on SF-295 CNS is -78.3% (active); with SF-539 CNS, -41.5% (active); in the test with UACC-257 melanoma it was 7.1% (active); in the test with M14 melanoma, -71.3% (active); in the test with HCT-15 colon, -61.8% (active); in the test on HT29 colon it was -80.1% (active). The growth in the test with SNB-19 CNS was 4.49% (active); in the test with U251 CNS it was -63.5% (active); with PC-3 prostate it was -29.6% (active); with SK-MEL-5 melanoma it was -87% (active); with UACC-62 melanoma, -57% (active); with LOX IMVI melanoma, -100% (active). Besides, in the test on SK-MEL-28 melanoma, the growth was -50.7% (active).
Take `CN(C)CCOc1ccc(C(=O)C2[C@H](c3ccc(Cl)cc3)[C@@H](c3ccccc3)NC23C(=O)Nc2ccccc23)cc1` (some centres not stated): the growth was 66.6% in the test on DU-145 prostate; -51.5% (active) in the test with K-562 leukemia; 79.8% in the test on MALME-3M melanoma; 49.5% with MDA-MB-231 breast; 50.4% with RXF 393 renal; 78.1% in the test on SF-268 CNS. Also, the growth in the test with SF-295 CNS was 65.7%; in the test with SF-539 CNS, 82.8%; with UACC-257 melanoma it was 95.8%; in the test with M14 melanoma it was 45.2%; with HCT-15 colon it was 12%; with HT29 colon, -69.3% (active). Besides, the growth with SNB-19 CNS is 83.8%; in the test on U251 CNS, 11.9%; in the test with PC-3 prostate it was 41.9%; in the test on SK-MEL-5 melanoma it was 83.7%; in the test on UACC-62 melanoma, 78.8%; in the test on LOX IMVI melanoma it was -94.3% (active). The growth in the test with SK-MEL-28 melanoma is 94.6%.
With `Cn1cc(-c2cc(N)n3nc(-c4c[nH]c5ccccc45)cc3n2)c2cc(Br)cnc21`, the growth with DU-145 prostate was 5.95% (active); in the test on K-562 leukemia it was -23.9% (active); in the test on MALME-3M melanoma, -83.9% (active); with MDA-MB-231 breast it was -83.4% (active); with RXF 393 renal, -76.3% (active); in the test with SF-268 CNS it was 0.392% (active). For the same molecule, the growth is -71.6% (active) in the test on SF-295 CNS; -93.5% (active) in the test with SF-539 CNS; -78.9% (active) in the test with UACC-257 melanoma; -71% (active) in the test with M14 melanoma; -58.5% (active) in the test with HCT-15 colon; -80.7% (active) in the test with HT29 colon. Moreover, the growth with SNB-19 CNS was -39.6% (active); with U251 CNS it was -79.7% (active); in the test on PC-3 prostate, -43.3% (active); in the test on SK-MEL-5 melanoma it was -94.2% (active); with UACC-62 melanoma, -95% (active); in the test with LOX IMVI melanoma it was -94.1% (active). The growth in the test with SK-MEL-28 melanoma was -96.2% (active).

The record behind these values is PubChem BioAssay (NCI).
